# In PubChem BioAssay (NCI):
# Compounds without any hit were thinned out: in the full panel of roughly 79,000, 15% have a hit. Values without a mark were called inactive. Calls of active or inactive are those of the source. No stated cut-off is given here; in the data, active means growth inhibition above about 70%; inactive means the rest.
# Columns and labels:
# [1] = NCI Yeast Anticancer Drug Screen. Data for the rad50 strain (AID 155);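 further: 0% = growth of vehicle-only cultures of the same strain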; details: S. cerevisiae rad50 strain growth inhibition; at 50.0 µM; hits give high values
# Procedure, shortened: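 DNA repair mutant yeast, compound exposure, growth read-out; inhibition is taken relative to vehicle.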
# [2] = NCI Yeast Anticancer Drug Screen. Data for the mec2-1 strain (AID 157); details: S. cerevisiae mec2-1 strain, at 50.0 µM, hits give high values
# Procedure, shortened: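 Strain: mec2-1 (DNA repair/cell cycle alteration). Compound exposure, then growth measured; inhibition expressed relative to vehicle.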
# [3] = NCI Yeast Anticancer Drug Screen. Data for the sgs1 mgt1 strain (AID 161);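 further: 0% = growth of cultures given vehicle only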; details: S. cerevisiae sgs1 mgt1 strain, at 50.0 µM, hits give high values
# Procedure, shortened: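 Test agents were incubated with a DNA-repair-mutant yeast strain. Growth was then read and compared against vehicle-treated controls.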
# [4] = NCI Yeast Anticancer Drug Screen. Data for the cln2 rad14 strain (AID 165);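 further: 0% = growth equal to vehicle treated cultures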; details: S. cerevisiae cln2 rad14 strain, at 50.0 µM, hits give high values
# Procedure, shortened: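 Compounds are applied to the cln2 rad14 yeast strain, and growth is then compared with that of vehicle-treated cultures to give inhibition.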
# [5] = NCI Yeast Anticancer Drug Screen. Data for the bub3 strain (AID 167); details: S. cerevisiae bub3 mutant strain, at 50.0 µM, hits give high values
# Procedure, shortened: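 In this screen, a yeast mutant lacking normal mitotic checkpoint function is challenged with compound. Relative growth versus vehicle gives the inhibition value.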
# [6] = NCI Yeast Anticancer Drug Screen. Data for the mlh1 rad18 strain (AID 175); details: S. cerevisiae mlh1 rad18 strain growth inhibition; at 50.0 µM; hits give high values
# Procedure, shortened: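 Read-out is yeast growth inhibition, calculated against vehicle-only controls. The compound was applied to a strain engineered with DNA damage repair alterations.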
SMILES,growth inhibition [1],growth inhibition [2],growth inhibition [3],growth inhibition [4],growth inhibition [5],growth inhibition [6]
N=N/C(=C\c1c(O)[nH]c2ccccc12)c1ccccc1,-7.35%,13.6%,34.2%,-35.2%,57.3%,-8.75%
Oc1ccc2ccccc2c1/C=N\Sc1ccc(Cl)cc1,49%,34.7%,64.1%,28.8%,32.2%,49%
CC(=O)OC/C=C1/CC[C@H]2[C@@H]3CCC4=CC(=O)[C@H](C)C[C@]4(C)[C@H]3[C@@H](O)C[C@]12C,-1.85%,-2%,4.05%,1.8%,-9.2%,-21.8%
COC1C(O)=C2C(=O)OC(C)(O)/C=C/C=C\C=C/C=C/C(c3ccccc3)NC(=O)/C=C/C=C/C=C/C=C/C2(C)C1O (stereo not given),-1.7%,-14.1%,3.3%,3.55%,-9.3%,4.5%
CSc1nnc(CF)c(=O)[nH]1,-1.4%,-1.35%,-12.3%,-4.2%,-7.05%,-14.4%
c1ccc(C2OCC(OC3CCCCO3)CO2)cc1 (stereo not given),-0.1%,-26.5%,-24.6%,-5.1%,-9.45%,-2.15%
CN(C)CCCn1c2ccccc2c2cnccc21,0.5%,-10.9%,-17.6%,-54.5%,-48.2%,14.8%
COC(=O)Nc1ccc(C)cc1[N+](=O)[O-],5.5%,-8.75%,-13.4%,-50.4%,6.4%,-0.6%
Cc1ccc(S(=O)c2ccccc2[N+](=O)[O-])cc1 (stereo not given),4.85%,9.45%,1.7%,22%,-0.6%,-2%
N#Cc1cnn2ccn(C3OC(CO)C(O)C3O)c12 (stereo not given),-42.8%,-14.2%,-18.9%,-22.6%,-5.45%,14.9%
C=CC1=C(C)C2=NC1=CC1=NC(=CC3=C(C)C4=C(O)CC(=C5NC(=C2)C(C)C5CCC(=O)OC)C4=N3)C(CC)=C1C (stereo not given),8.85%,-1.5%,19.4%,3.65%,-2.05%,22.2%
Cc1ccc(C(=N)c2ccccc2Cc2ccccc2)cc1,-14.4%,-10.7%,-12.8%,2.75%,3.9%,-20.3%
O=C(CNc1ccc2c(=S)c3ccccc3[nH]c2c1)Nc1ccccc1-c1ccccc1NC(=O)CNc1ccc2c(=S)c3ccccc3[nH]c2c1,88.6% (active),92.5% (active),92.1% (active),90.8% (active),90.7% (active),85.9% (active)
C(=C/c1ccc(-c2ccccc2)cc1)/c1ccc(-c2ccccc2)cc1,-4.5%,-13.4%,11.2%,-23.3%,24.4%,-2.45%
C/C=C(\C)C(=O)OCC1CC[N+](C)([O-])C1 (stereo not given),-23.8%,-8%,-6.7%,-57.9%,5%,-15.3%
O=C1OC(Cl)C=C1c1ccccc1 (stereo not given),5.2%,-7.35%,-4.35%,-36.5%,-23.5%,0.65%
CCC(=O)C1(N2CCOCC2)CCN(CCCC(=O)c2ccc(F)cc2)CC1,-25.4%,-9.45%,-1.75%,1.5%,-0.3%,22.1%
CCCCNC(=O)Nc1cccc(C)c1C,-4.2%,-7.9%,0.75%,-25.8%,0.55%,6.35%
Cc1cc(C)c(C(CC(=O)O)C(CC(=O)O)c2c(C)cc(C)cc2C)c(C)c1 (stereo not given),-0.25%,1.5%,-16.6%,-21.4%,-6.85%,32.4%
Cc1ccc(C2=NO[C@@H]3C(=O)N(c4ccc(Cc5ccc(N6C(=O)[C@H]7C(c8ccc(C)cc8)=NO[C@H]7C6=O)cc5)cc4)C(=O)[C@H]23)cc1,-0.4%,30.1%,29.1%,32.4%,31.1%,20.1%

SMILES,growth inhibition [1],growth inhibition [2],growth inhibition [3],growth inhibition [4],growth inhibition [5],growth inhibition [6]
COC1=C(C)C(=O)C2=C(C1=O)C1C3CC4=C(C(=O)C(OC)=C(C)C4=O)C(CNC(=O)C(C)O)N3C(C#N)C(C2)N1C (stereo not given),15.9%,0.85%,8.9%,32.8%,-3.45%,41.5%
COc1cc(C=O)cc(Br)c1O,13.3%,-3.55%,34.1%,-8.45%,-19.7%,34.4%
CCOC1NC(=O)Oc2ccccc21 (stereo not given),4.2%,0.5%,8.1%,7.35%,10.9%,-37.4%
Cc1cc(C)nc(N)c1,3.75%,-11.8%,-0.4%,-21.8%,-3.25%,3.05%
CN(C)CC1CCCCC1O (stereo not given),-4.75%,-5.85%,-5.3%,25.1%,1.95%,-7.35%
Cc1ccc(O)c(C=O)c1,-31.1%,-42.1%,-7.65%,11.7%,-25.7%,-6.8%
CCCCN(CCCC)CCCCCCCCCCCO,38.7%,-8.35%,34.5%,-22.9%,30.8%,27.6%
CC1=CC2(C)OC3C(=O)N(c4ccc(Cl)cc4)C(=O)C3C2N=C1 (stereo not given),-7.65%,-22.9%,-24%,9.6%,-20.1%,-3.35%
Cc1ccc(S(=O)(=O)Nc2ccccc2C(=O)c2ccc(C)c(C)c2)cc1,4.1%,-7.15%,-9.9%,-41%,-40.9%,23.9%
Nc1nc2c(c(=O)[nH]1)CN(c1ccc(S(N)(=O)=O)cc1)CN2,25.9%,-24.6%,0.5%,-7.45%,-26.4%,-12.3%
CN(CC1=C(O)C(=O)C(CN(C)Cc2c(O)ccc3ccccc23)=C(O)C1=O)Cc1c(O)ccc2ccccc12,30.7%,4.85%,34.1%,-1.25%,5.3%,28.9%
COCN(COC)c1nc(CCC(Br)(Br)Br)nc(N(COC)COC)n1,36.5%,11.5%,21.9%,37%,-2.85%,31%
C=C1C(O)CC2C(O)C3(C)CCC(C)(C)C3C12O (stereo not given),3.55%,1.2%,12.2%,15.3%,-0.25%,11.7%
CCc1sc(N)nc1-c1ccccc1,-3.15%,-23.9%,7.05%,-1.65%,4%,-8.75%
CN(C)c1ncnc2c1ncn2C1OC(CO)C(N)C1O (stereo not given),19.2%,3%,26.1%,0.55%,28.5%,20.6%
OCCN1OCCCC1c1ccccc1 (stereo not given),-0.75%,-14.3%,1.2%,-28.1%,-31.2%,0.1%
CC(=O)Nc1cccc(OCOc2ccc([N+](=O)[O-])cc2)c1,-4.65%,20.3%,30.4%,-2.6%,22.6%,40.8%
O=C(O)CCCCC1CCCC1,43.4%,8.3%,12.2%,5.25%,18.5%,56.4%
CC1=C(c2ccccc2)CON(c2ccccc2)C1,-9.3%,-15.1%,-9.2%,-5.4%,14.8%,-9.2%
Cc1cccc(C(=O)OC(=O)c2cccc(C)c2)c1,-3.85%,-37%,-9.75%,-6%,-23.9%,10.3%
